Assay results as given in the supplement of paper PMC3334620.
In all, about 33,000 sequences were measured (“E-score (-0.5 to 0.5)”: median about -0.016, highest 2% from about 0.31 on). For the sample, the highest values were picked, then their nearest neighbours and some sequences at random.

Target: Cst6 (UniProt P40535)
Test: PBM E-score (8-mer binding enrichment) (E-score (-0.5 to 0.5)); higher = stronger / more preferred TF binding
Conditions: protein concentration: 200 nM; construct: GST-DNA-binding domain
Method: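 Universal 'all 10-mer' protein binding microarrays (Agilent AMADID 015681) probed with GST-tagged S. cerevisiae TFs (full-length or DBD) made by in vitro transcription/translation (PURExpress), about 100-200 nM. Bound TF was detected with fluorescent anti-GST. Each ungapped 8-mer (which stands for itself and its reverse complement) is scored by the PBM enrichment score (E-score), a modified Wilcoxon-Mann-Whitney statistic from -0.5 to +0.5, computed with the Universal PBM Analysis Suite. Scale: above 0.35 generally sequence-specific binding.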

Sequence of UniProt P40535 (P40535 whole entry): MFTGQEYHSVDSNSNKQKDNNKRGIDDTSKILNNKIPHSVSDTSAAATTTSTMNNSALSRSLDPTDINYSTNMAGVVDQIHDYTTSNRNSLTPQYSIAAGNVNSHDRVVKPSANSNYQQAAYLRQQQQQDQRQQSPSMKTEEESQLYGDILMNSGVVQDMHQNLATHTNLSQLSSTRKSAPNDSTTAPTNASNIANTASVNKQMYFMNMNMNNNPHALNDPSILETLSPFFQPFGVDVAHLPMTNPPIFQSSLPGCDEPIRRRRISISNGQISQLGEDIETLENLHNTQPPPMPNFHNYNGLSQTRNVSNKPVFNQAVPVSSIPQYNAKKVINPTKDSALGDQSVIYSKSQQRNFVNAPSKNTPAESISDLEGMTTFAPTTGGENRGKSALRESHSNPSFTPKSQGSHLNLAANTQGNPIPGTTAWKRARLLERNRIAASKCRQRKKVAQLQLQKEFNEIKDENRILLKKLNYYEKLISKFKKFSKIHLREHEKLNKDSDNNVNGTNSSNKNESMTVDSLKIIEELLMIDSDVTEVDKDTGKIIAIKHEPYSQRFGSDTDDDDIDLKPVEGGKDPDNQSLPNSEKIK

| Sequence | PBM E-score |
| --- | --- |
| TAGTGCCA | -0.123 |
| CTCAGTGA | 0.0623 |
| AATATGAT | 0.233 |
| CAGCGGTA | 0.0522 |
| ATCAAGGA | -0.0436 |
| GGAGCAGA | -0.114 |
| CAACGGCA | 0.094 |
| ATGCGTCA | 0.444 |
| AAACAGGA | 0.0722 |
| ACCGTAAC | -0.0255 |
| AATTATCT | 0.161 |
| ACGGCAAT | 0.329 |
| CATATAAA | 0.236 |
| CGGTGACA | 0.266 |
| CGGCGCGC | 0.242 |
| TTAATTAA | 0.0995 |
| GCACTGCC | 0.0838 |
| CATACGCA | 0.147 |
| CAAATAAC | 0.37 |
| GGAACGCA | -0.112 |
| ACTTGCGC | -0.0133 |
| ATATAAAG | 0.17 |
| CGTGACGA | 0.386 |
| GGTCACGA | 0.0109 |
| ATGAACTG | 0.12 |

| Sequence | PBM E-score |
| --- | --- |
| TATATATA | 0.315 |
| ATGTAAAA | 0.144 |
| ACATTAAA | 0.198 |
| CCCAGTAC | -0.202 |
| ATGCATCA | 0.372 |
| GCGACGCA | 0.0151 |
| GCCGTAAA | 0.243 |
| TGATATAA | 0.323 |
| AATGGTGA | 0.184 |
| ATAATTAG | 0.223 |
| TACGTACA | 0.336 |
| CACCTCGG | 0.02 |
| GACATCAA | 0.327 |
| CGGCGCGA | 0.35 |
| ATCATAAA | 0.195 |
| TAATATGA | 0.305 |
| GGGCCTGA | -0.239 |
| ACACGTAG | 0.0917 |
| GAGCCGCA | 0.28 |
| TCGGACAA | 0.0914 |
| CTCACGGC | 0.105 |
| CGCCCGCC | -0.129 |
| CGACGTCG | -0.0227 |
| TATAGTAA | 0.161 |
| GGTATTTA | 0.0257 |

| Sequence | PBM E-score |
| --- | --- |
| CAACGTAC | 0.0567 |
| CTCGGACC | -0.18 |
| ACGTCATG | 0.495 |
| ATACGTCC | 0.061 |
| AATTACCC | 0.0706 |
| AGGACGCC | -0.147 |
| CATTCCCG | 0.0388 |
| ATCATCGA | 0.183 |
| CTTTGTTC | 0.126 |
| GACCGTCA | 0.137 |
| AGGAGACA | -0.0509 |
| ACGCGGCA | 0.28 |
| TGACAACA | 0.346 |
| ACAGGCGG | -0.104 |
| AACATCAC | 0.295 |
| GAGGTGAC | 0.407 |
| CATTGTCC | -0.0804 |
| ACCTTTGA | -0.156 |
| CTCAGGCC | -0.258 |
| GATGACGC | 0.473 |
| GTCATCTA | 0.368 |
| CTCGTCAG | 0.127 |
| ACGCAATA | 0.349 |
| CATAGTTC | 0.0666 |
| TCACGTAA | 0.415 |

| Sequence | PBM E-score |
| --- | --- |
| ATCCCGGA | -0.249 |
| CAACACGG | 0.0445 |
| CGTTAGAA | 0.101 |
| ATCTCTCG | -0.0585 |
| CGGATGTA | -0.0158 |
| CGTCGCCA | -0.0999 |
| ACGCGTCT | -0.0602 |
| GCGCCGAA | 0.132 |
| CGAAAGCA | -0.0132 |
| CAAACTAG | -0.195 |
| TATTTTAA | 0.259 |
| ATGTTGAA | 0.104 |
| ATCAAGTC | 0.0221 |
| CATATATA | 0.272 |
| CATTACGA | 0.205 |
| CACGTAAC | 0.262 |
| CCGCGCGG | 0.382 |
| GTCACCGA | 0.426 |
| AATCATCC | 0.113 |
| CACCTCGA | 0.119 |
| ACGATTCT | 0.039 |
| CAGGGAGA | -0.227 |
| ATTGATAC | 0.154 |
| CTCATCTA | -0.113 |
| TCCGACGA | -0.0151 |

| Sequence | PBM E-score |
| --- | --- |
| TGCCTTAA | -0.0513 |
| AATATAAT | 0.156 |
| AAGTCACC | 0.188 |
| CCTTGCAA | -0.186 |
| TATAATCA | 0.308 |
| CCGGCATA | -0.15 |
| CTCATCAA | 0.134 |
| GTGATGCA | 0.383 |
| AAGCGTCG | -0.151 |
| CTCTTAAA | 0.112 |
| CTGAGAGC | -0.0922 |
| TGGTCACA | 0.0201 |
| ATAGTGAC | 0.392 |
| CCGATGAC | 0.336 |
| TGATGCAA | 0.418 |
| AAGTAAAG | -0.172 |
| CAACCTTA | 0.0972 |
| ATAGCTGA | -0.204 |
| ACGTAACC | 0.414 |
| CCATCACC | 0.15 |
| GTAGGACA | -0.0243 |
| GTCGCCCA | -0.192 |
| TGGGGAAA | 0.0662 |
| GTAATAAA | 0.352 |
| TAATGACA | 0.347 |

| Sequence | PBM E-score |
| --- | --- |
| AGAGCTCA | -0.192 |
| AAATTAGT | 0.29 |
| AGTGACCC | -0.164 |
| GATTAAAA | 0.242 |
| CGCGTCAC | 0.418 |
| ACAGGGTC | -0.231 |
| ATGTCTTC | -0.153 |
| AATTTTAT | 0.346 |
| CATAATTA | 0.304 |
| CTTCGAAG | -0.21 |
| TCAATCGA | 0.249 |
| ATATACAT | 0.16 |
| CTCACCGA | 0.048 |
| TACGTAAA | 0.42 |
| TGACGACA | 0.476 |
| ACGTGACT | 0.00931 |
| TATGATAA | 0.251 |
| CAACGTTG | 0.31 |
| AACTAAGG | 0.0828 |
| TAGTGATA | 0.088 |
| TCGCGTAA | 0.314 |
| GAGTCAAC | -0.0954 |
| CTCAATGA | 0.14 |
| AGACAACA | 0.0611 |
| AATCATGA | 0.338 |

| Sequence | PBM E-score |
| --- | --- |
| ACAATAGC | -0.178 |
| CGACATCC | -0.0566 |
| ACGTAACT | 0.413 |
| ACGTACGG | 0.149 |
| CGACACAC | 0.0466 |
| CATCGCCA | 0.0609 |
| AAGTCACA | 0.119 |
| ACCGGTGC | -0.105 |
| CCGTTATA | -0.00095 |
| AACATAAT | 0.246 |
| CTAACGTC | 0.356 |
| GGAAACCC | -0.147 |
| CCTGCACA | -0.179 |
| TAACGTAA | 0.452 |
| TAACGTGA | 0.284 |
| AATTAATC | 0.197 |
| AAGCTTTC | 0.0818 |
| CCAGATAG | -0.0711 |
| ATGTCAAC | 0.251 |
| GAACGTAA | 0.277 |
| GGAAATGA | 0.195 |
| ATTTGTGA | 0.146 |
| ATGACACC | 0.228 |
| CCGTCGGA | -0.114 |
| ACCTCTCA | -0.0889 |
